The record followed here is PubChem BioAssay AID588778 (Southern Research Institute, 2011).

The nature of the assay: Vibrio cholerae motility inhibitors, OD read-out (AID 588778). Particulars: stronger effect = higher value.
The mark [1] stands for this setting: measured here: bacterial viability at 10 ug/mL.

Hit rate of the full screen: of about 10,000 compounds, fewer than 10 were called active. The rule behind the calls is not given here. A selection follows.

One may read the inhibition as the relative decrease from the control value, in per cent. Turning to `O=C(Nc1cnccn1)c1cccs1`, the inhibition by setting is: (concentration not given here) 20.3% (inactive); under setting [1], 10.6%.

On to `CCOC(=O)N1CCN(C(=O)c2ccc(C#CC3(O)CCCCC3)cc2)CC1`, for which the inhibition reads like this: (concentration not given here) -17.2% (inactive); under setting [1], -5.67%.

Consider `CC(C)N=C(NS(=O)(=O)c1ccccc1)c1ccccc1`, for which the inhibition was -3.11% (inactive) (concentration not given here) and -1.85% under setting [1].

Turning to `Cc1nc(NC(=O)c2c(F)c(F)c(F)c(F)c2F)ccc1I`, the inhibition was 13% (inactive) (concentration not given here) and 0.675% under setting [1].

On to `COc1ccc2[nH]cc(CCNS(=O)(=O)Cc3ccccc3)c2c1`, for which the inhibition (concentration not given here) is 8.63% (inactive) and the inhibition under setting [1] is 0.04%.

As to `O=C(NC(=S)NCc1ccccc1)C1CC1`, the inhibition is, setting by setting: (concentration not given here) 12.4% (inactive); under setting [1], 5.74%.

With `CC(NC(=O)c1ccco1)c1ccc(I)cc1` (stereo not drawn), the inhibition is, setting by setting: (concentration not given here) 15.8% (inactive); under setting [1], 23.3%.

For `CSc1cccc(NC(=O)Cn2c(C)c(C=O)c3ccccc32)c1`, the inhibition is, setting by setting: (concentration not given here) 20.7% (inactive); under setting [1], 5.17%.

For the molecule `CC(C)(C)OC(=O)NNC(=O)Nc1ccccc1C(F)(F)F`, the inhibition (concentration not given here) was 15.3% (inactive) and the inhibition under setting [1] is 31.8%.

Regarding `O=C(O)c1ccc(NC(=O)c2ccc(Cl)cc2)c(NC(=O)c2ccc(Cl)cc2)c1`, the inhibition (concentration not given here) was -7.79% (inactive) and the inhibition under setting [1] is -2.21%.

Regarding `N#Cc1cc2c(nc1SCC1(O)CCCc3ccccc31)CCCC2` (stereo not drawn), the inhibition (concentration not given here) is 8.28% (inactive) and the inhibition under setting [1] is -3.11%.

For the molecule `COc1ccc(-c2csc3ncnc(Oc4cccc5cccnc45)c23)cc1`, the inhibition reads like this: (concentration not given here) -32.6% (inactive); under setting [1], -9.37%.

Take `COc1cccc2cc(C(=O)Nc3scc(-c4ccc(F)cc4)c3C(=O)OC(C)C)c(=O)oc12`: the inhibition (concentration not given here) is -22.6% (inactive) and the inhibition under setting [1] was -8.21%.

On to `O=[N+]([O-])c1cccc(CN2CCC(N3CCCC3)CC2)c1`, for which the inhibition was -18.4% (inactive) (concentration not given here) and -10.2% under setting [1].

In the case of `NC(=O)C1(N2CCCCC2)CCN(C(=O)CSc2nc3ccccc3o2)CC1`, the inhibition was 4.33% (inactive) (concentration not given here) and -1.26% under setting [1].

For the molecule `CCN(CC#CCCOC(C)=O)c1ccccc1`, the inhibition is, setting by setting: (concentration not given here) -9.42% (inactive); under setting [1], -8.17%.

Regarding `O=C(NC(=S)Nc1ccc(Cl)cc1C(F)(F)F)c1ccccc1I`, the inhibition is, setting by setting: (concentration not given here) -7.41% (inactive); under setting [1], -8.11%.

Take `COc1cc(C=O)ccc1OC(=O)c1nsc(Cl)c1Cl`: the inhibition is, setting by setting: (concentration not given here) 2.31% (inactive); under setting [1], 2.66%.

As to `O=C(NCCSc1ccc(Cl)cc1)Nc1ccccc1`, the inhibition by setting is: (concentration not given here) 52.1% (inactive); under setting [1], 14.4%.

`Cc1ccc(F)c(NC(=O)CN2C(=O)CSc3ccccc32)c1`: the inhibition runs as follows: (concentration not given here) 16.3% (inactive); under setting [1], 13.8%.

For the molecule `CCCCCOc1ccc(NC(=O)C(=O)NCCN2CCOCC2)cc1`, the inhibition (concentration not given here) was -4.07% (inactive) and the inhibition under setting [1] was -7.64%.

In the case of `COc1ccc(C(=O)N(Cc2ccc(C)o2)C2CCS(=O)(=O)C2)cc1Cl` (stereo not drawn), the inhibition was 1.9% (inactive) (concentration not given here) and 1.08% under setting [1].

Consider `Cc1nnc(SCC(=O)Nc2ccc(Cl)cn2)s1`, for which the inhibition was -2.25% (inactive) (concentration not given here) and -0.63% under setting [1].

For the molecule `Cc1ccc(S(=O)(=O)Nc2ccc(C(=O)Nc3nccs3)cc2)cc1`, the inhibition by setting is: (concentration not given here) 4.81% (inactive); under setting [1], -2.49%.

As for `Cn1cnnc1SCC(=O)Nc1ccccn1`, the inhibition runs as follows: (concentration not given here) 9.88% (inactive); under setting [1], 31.7%.

`Clc1ccc(Cc2nc(-c3cccnc3)no2)cc1`: the inhibition by setting is: (concentration not given here) 5.04% (inactive); under setting [1], 0.075%.

In the case of `CCOc1cc2c(cc1OCC)C(c1ccc(OC)c(OC)c1)N(c1ccc(C(=O)O)cc1)C(=O)C2` (stereo not drawn), the inhibition is, setting by setting: (concentration not given here) -8.01% (inactive); under setting [1], -1.54%.

Take `COc1ccc(Br)cc1CNCc1cccs1`: the inhibition by setting is: (concentration not given here) 84.4% (inactive); under setting [1], 24.4%.

Take `C=CCn1c2ccccc2c2nnc(SCC(=O)Nc3cc(C)on3)nc21`: the inhibition runs as follows: (concentration not given here) -1.67% (inactive); under setting [1], -8.05%.

As to `CC1=C(C(=O)Nc2nc3ccccc3s2)C(c2ccc(F)cc2)C2=C(CCCC2=O)N1` (stereo not drawn), the inhibition (concentration not given here) is -5.34% (inactive) and the inhibition under setting [1] turned out to be 0.795%.

As to `CC(C)(NO)C(=O)c1ccc(Cl)cc1`, the inhibition was 1.66% (inactive) (concentration not given here) and -5.03% under setting [1].

With `CC12CCC(C(=O)NCc3ccccc3Cl)(CC1=O)C2(C)C` (stereo not drawn), the inhibition is 7.42% (inactive) (concentration not given here) and -6.53% under setting [1].

In the case of `Cc1cc(NC(=O)COc2cc(C)c(Cl)c(C)c2)no1`, the inhibition (concentration not given here) was 3.92% (inactive) and the inhibition under setting [1] was -7.52%.

For `CCOc1ccc2ccccc2c1C(=O)NCc1cccs1`, the inhibition runs as follows: (concentration not given here) 17.9% (inactive); under setting [1], 2.9%.

With `O=C(CC1(c2ccc(Cl)cc2)C(=O)c2ccccc2C1=O)N1CCCCC1`, the inhibition (concentration not given here) was 16% (inactive) and the inhibition under setting [1] was -0.9%.

As to `Cc1occc1C(=O)Nc1cc(=O)n(C)c(=O)n1C`, the inhibition is 3.62% (inactive) (concentration not given here) and -1.31% under setting [1].

`Cc1c(C(=O)c2ccccc2)c(=O)n(C)c(=O)n1C`: the inhibition (concentration not given here) is -8.62% (inactive) and the inhibition under setting [1] amounted to 1.24%.

With `COc1ccc(OC)c(NC(=O)Cn2c(C)ccc2C)c1`, the inhibition reads like this: (concentration not given here) 5.31% (inactive); under setting [1], 2.44%.

Take `CC12CCC(C(=O)Nc3ccc(SC(F)F)cc3)(CC1=O)C2(C)C` (stereo not drawn): the inhibition is, setting by setting: (concentration not given here) 7.67% (inactive); under setting [1], 34.3%.

For `S=C(NCc1ccc(Cl)cc1)N1CCC2(CC1)OCCO2`, the inhibition reads like this: (concentration not given here) -10.1% (inactive); under setting [1], -3.96%.

As to `OCCNC(=S)NC1CCCCC1`, the inhibition runs as follows: (concentration not given here) -10.2% (inactive); under setting [1], -4.3%.

Turning to `OCCNC/C=C/c1c(F)c(F)c(F)c(F)c1F`, the inhibition runs as follows: (concentration not given here) 8.12% (inactive); under setting [1], 1.91%.

With `O=C(c1ccc(Sc2nnc(Cc3ccccc3)n2-c2ccccc2)c([N+](=O)[O-])c1)N1CCCC1`, the inhibition runs as follows: (concentration not given here) -6.85% (inactive); under setting [1], 7.99%.

Consider `COc1ccc(NC(=S)Nc2ccccc2OC(F)F)cc1OC`, for which the inhibition was -38% (inactive) (concentration not given here) and -5% under setting [1].
